# Data from PubChem BioAssay (EPA / NIEHS).
# Values joined by “and” are separate entries in the source; they are usually repeats but may differ in a detail not shown here. Equal entries are not always repeated. Active and inactive are the calls of the source. How the source made its calls: active means hit-call score of the fitted dose curve at least 0.9, where 1 is the maximum; inactive means score below 0.9.
# Read-out: Pselectin, SELP (gene 6403)
# Test: BSK_4H_Pselectin: BioMAP Diversity Plus: 4H Assay for Pselectin Biomarker Activity (AID 2283026)
# Details: primary human endothelial cells (HUVEC); actives raise or lower the signal
# Description: BSK_4H is a cell-based, multiplexed-readout assay that uses umbilical vein endothelium, a human vascular primary cell, with measurements taken at 24 hours after chemical dosing in a 96-well plate.BSK_4H_Pselectin is an assay component measured in the BSK_4H assay. It measures P-Selectin antibody related to regulation of gene expression using ELISA technology.Data from the assay component BSK_4H_Pselectin was analyzed into 1 assay endpoint. This assay endpoint, BSK_4H_Pselectin, was analyzed with bidirectional fitting relative to DMSO as the negative control and baseline of activity. Using a type of binding reporter, gain or loss-of-signal activity can be used to understand changes in the signaling as they relate to the gene SELP. Furthermore, this assay endpoint can be referred to as a primary readout, because this assay has produced multiple assay endpoints where this one serves a signaling function. To generalize the intended target to other relatable targets, this assay endpoint is annotated to the cell adhesion molecules intended target family, where the subfamily is selectins.
# The levels of cell surface (or secreted, indicated by the prefix "s") biomarker endpoints were measured by ELISA. Overt cytotoxicity to cells in confluent adherent cultures (all systems other than the BT system) was assessed by measuring total protein levels using sulforhodamine B (SRB) staining in parallel cultures at the time of biomarker measurements, indicated as SRB endpoints. For proliferation assays for adherent cell types, individual cell types are cultured at sub-confluence and relative cell numbers quantified by SRB staining at time points optimized for each system (48 h: 3C and CASM3C systems; 72 h: BT and HDF3CGF systems; 96 h: SAg system). SRB was performed by staining cells with 0.1% SRB after fixation with 10% TCA and reading wells at 560 nm.Viability and proliferation of PBMC (T cells) was quantified by Alamar Blue reduction for the SAg and BT systems. For PBMC viability (referred to as PBMC Cytotoxicity within the assay endpoint names), cells were plated (75,000/well in a 96-well plate) and then chemical samples added for 1 h before addition of activators, SEB and TSST-1 (20 ng/mL final concentration each). Cells were incubated for 90 h. Then, Alamar Blue (20 uL/well) (Invitrogen, Cat DAL1100) was added for 6 h, and the plates were read with a fluorescence microplate reader at 546/580 nm (excitation/emission). For PBMC proliferation, cells were plated and activated as above but incubated for only 16 h prior to addition of Alamar Blue. Plates were read after 6 h.
SMILES,outcome,AC50
CC1OC1C1CCC2(C)OC2C1 (stereo not given),inactive,–
C=CC=CC=CCCCCC,inactive,–
CCO[Si](C)(OCC)OCC,inactive,–
O=c1c2ccccc2oc2ccccc12,inactive,–
O=Nc1ccc(O)cc1,inactive,–
CCCCC(CC)COCC1CO1 (stereo not given),inactive,–
CN1C(=O)N(C)C(O)C1O (stereo not given),inactive,–
Nc1ccc(N)c(Cl)c1,–,6.21 µM (active) and 3.97 µM (active)
C=CCOCC(O)CCl (stereo not given),inactive,–
CCOC(=O)c1ccccc1C(=C1C=C(Br)C(=O)C(Br)=C1)c1cc(Br)c(O)c(Br)c1,–,21.9 µM (active) and 19.8 µM (active)
CCO[Si](CCCN=C=O)(OCC)OCC,inactive,–
CCCCCCCCCCCCCCCC[N+](C)(C)CC,–,6.2 µM (active)
CCCCC/C=C\C/C=C\CCCCCCCC(=O)OC,–,20 µM (active)
CCCCC(CC)COC(=O)c1ccccc1O (stereo not given),–,16.2 µM (active)
C/C=C\C/C=C/CCCCCCCCOC(C)=O,–,20 µM (active)
CC(C)(c1cc(Br)c(OCCO)c(Br)c1)c1cc(Br)c(OCCO)c(Br)c1,–,8.19 µM (active)
C=CC(=O)OCC(Br)CBr (stereo not given),–,20 µM (active)
c1ccc(-c2ccccn2)nc1,inactive,–

SMILES,outcome,AC50
CCCCCCCCc1ccc(Nc2ccc(CCCCCCCC)cc2)cc1,inactive,–
S=C(NC1CCCCC1)NC1CCCCC1,inactive,–
COc1ccc2nc(N)sc2c1,inactive,–
N#[N+]c1ccc2c(S(=O)(=O)[O-])cccc2c1O,inactive,–
CCCCNc1ccc(NCCCC)c2c1C(=O)c1ccccc1C2=O,inactive,–
C=C[Si](OC(C)=O)(OC(C)=O)OC(C)=O,inactive,–
O=C(c1ccc(O)cc1)c1ccc(O)cc1O,inactive,–
CCOc1nc(F)cc2nc(S(=O)(=O)Nc3c(Cl)cccc3C(=O)OC)nn12,inactive,–
c1ccc2c(c1)ccc1ncccc12,–,20 µM (active)
C#CC1(O)CC[C@H]2[C@@H]3CCC4=CCCC[C@@H]4[C@H]3CC[C@@]21C (stereo not given in full),–,11.4 µM (active)
C=CCOc1c(Br)cc(Br)cc1Br,–,20 µM (active)
O=C(Cl)c1cc(C(=O)Cl)cc(C(=O)Cl)c1,–,11.6 µM (active)
O=C(Nc1ccccc1SSc1ccccc1NC(=O)c1ccccc1)c1ccccc1,inactive,–
O=C1CCCN1CCO,inactive,–
c1ccc2c(c1)ccc1cc3c(ccc4ccccc43)cc12,inactive,–
CC(C)C(=O)C(C)C,inactive,–
CO[Si](OC)(OC)c1ccccc1,inactive,–
